This is a sample that favours compounds with a hit; in the whole collection about 14% have one here.
Pf growth 48h – P. falciparum growth inhibition at 48 hours (one generation); AID 504832; P. falciparum luciferase growth in erythrocytes, 48 h; actives 5.9% (n = 310,000); Potency, µM (series often up to 28.7 µM), for the others: at the top dose activity change, negative = inhibition, actives largely listed as inhibitors; also: potency is read from the fitted curve at half-maximal effect
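Read-out is firefly luciferase luminescence from an integrated reporter in P. falciparum, so falling signal marks reduced parasite growth. Infected erythrocytes were at 2% hematocrit and 0.1% parasitemia (final) in Albumax-supplemented RPMI 1640.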
HCMV inh – blocks human cytomegalovirus replication. HFF cells, HCMV-luciferase reporter, 72 h; active compounds read low. activity change, negative = inhibition, % at 57.5 µM. actives 4.5% (n = 410,000). AID 1259415; in the data active = activity change below about -60%; inconclusive = no clear call, values can overlap the other calls; inactive = above about -39%
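HFF cells seeded 16 h at 37C, treated with compounds, infected with luciferase-reporter HCMV at MOI 1 PFU/cell; luciferase read at 72 h post infection, normalized to buffer-only and Salinomycin controls.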
Giardia FBPA inh – Giardia lamblia aldolase inhibition | A8B2U2 | purified Giardia FBPA | Potency, µM (top dose mostly 59.6 µM), inactives show at the top dose activity, negative = inhibition, most hits filed as inhibitors | actives 0.71% (n = 290,000) | AID 2451; also: potency is read from the fitted curve at half-maximal effect; nearly all actives have a fitted effect of over 55% in size
Target sequence (A8B2U2 whole entry, looked up): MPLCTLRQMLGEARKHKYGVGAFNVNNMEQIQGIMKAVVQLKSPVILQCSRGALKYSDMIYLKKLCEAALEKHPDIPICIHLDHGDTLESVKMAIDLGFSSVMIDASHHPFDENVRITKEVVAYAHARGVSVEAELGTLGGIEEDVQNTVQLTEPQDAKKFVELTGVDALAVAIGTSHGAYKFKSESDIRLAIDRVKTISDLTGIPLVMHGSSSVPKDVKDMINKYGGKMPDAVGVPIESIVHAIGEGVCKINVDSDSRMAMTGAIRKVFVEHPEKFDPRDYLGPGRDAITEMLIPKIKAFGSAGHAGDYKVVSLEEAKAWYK
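40 nM FBPA preincubated 10 min at RT with compound (up to 57.5 uM final), then substrate plus GAPDH/TPI/NAD/arsenate coupling and diaphorase/resazurin added. Fluorescence read after 20 min at RT, 525/598 nm.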
Sm TGR inh – blocks Schistosoma mansoni thioredoxin glutathione reductase; Q962Y6; purified TGR, DTNB reduction, TNB absorbance 405 nm; Potency, µM (highest dose often 114 µM), inactives show at the top dose activity change, negative = inhibition, hits mostly inhibitors; actives 3% (n = 360,000); AID 485364; also: potency is read from the fitted curve at half-maximal effect; nearly all actives have a fitted effect of over 60% in size
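First, TGR (20 nM dispensed) and NADPH were mixed with compound. Second, a 15 min room-temperature incubation followed. Third, further NADPH and then DTNB were added to start the reaction. Finally, TNB absorbance was monitored kinetically.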
Pf growth 96h – P. falciparum growth inhibition at 96 hours. actives 6.9% (n = 320,000). AID 504834. P. falciparum luciferase reporter growth, 96 h. Potency, µM (highest dose often 28.7 µM), for inactives: at the highest dose activity change, negative = inhibition, usual class: inhibitors; also: potency is read from the fitted curve at half-maximal effect
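Parasite growth measured via integrated firefly luciferase reporter in P. falciparum. Infected erythrocytes at 2% hematocrit, 0.05% parasitemia final were treated 96 hours at 37 C under 5% CO2, and luminescence was read.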
* = called active by the depositor; i = inactive; ? = inconclusive; · = no result given; [ ] = dose if it differs, or a comment. Unless noted, calls follow the shape of the dose curve; as a rule, active = well fitted curve in the direction sought with a large enough effect; inconclusive = small, poorly fitted or top-dose-only effect, or another doubt; inactive = no such curve, though single readings can be large; an effect the other way counts as inactive or inconclusive. % is scaled to controls: 0 for no effect and ±100 for the full control effect.

SMILES | Pf growth 48h | HCMV inh | Giardia FBPA inh | Sm TGR inh | Pf growth 96h
C/C=C/c1ccc2oc(-c3ccc(O)cc3)c(C)c2c1 | · | · | 0% | · | ·
Cc1occc1C(=O)NC1CCCc2ccccc21 (centres undefined) | 13µM* | 39 | -1% | ? | 6%
CC(C)(C(=O)N1CCC1(C)C(=O)NS(=O)(=O)c1cccc(Cl)c1)c1ccccc1 (centres undefined) | · | 32 | · | · | ·
COc1ccc(Oc2ccc(NC(=O)c3ccccc3C)cc2)cc1 | -1% | -85* | -7% | · | -21%
O=c1c2sccc2[nH]c(=S)n1Cc1ccccc1 | -7% | -17 | -5% | -1% | 16%
c1cc2c(cc1C1CCCCC1)c1c3n2CCN=C3CCC1 | ? | -12 | 10% | 7.9µM* | ?
CCOC(=O)C1=C(C)NC(C)=C(C(=O)OCC)C1c1ccc(Br)o1 | ? | -79* | -15% | -12% | 12µM*
CN1C[C@@H]2C(c3ccc(C(F)(F)F)cc3)C3(c4ccccc4)CC2(C3)[C@H]1c1ccccc1 (some centres undefined) | ? | 2 | 3% | -8% | ?
O=C(CCn1c(=S)oc2ccccc21)Nc1cc([N+](=O)[O-])ccc1F | 8.3µM* | -18 | -3% | -4% | -4%
C[C@@H]1Cc2c(O)c(O)cc(O)c2C(=O)O1 | ? | · | 3% | ? | 27%
Cc1ccnc(N2C(=O)OC(C)(C)C2(C)O)c1 (centres undefined) | 14% | 28 | 9% | -2% | 8.3µM*
Cc1ccc([C@@H]2CC(=O)[C@@H]3CN(S(=O)(=O)c4ccc(C)cc4)[C@H](c4ccccc4F)C[C@@H]3N2S(=O)(=O)c2ccc(C)cc2)cc1 | · | -19 | · | · | ·
O=C(Nc1ccccc1)c1ccc(F)c(S(=O)(=O)N2CCOCC2)c1 | ? | -14 | -5% | 0% | ?
COc1cccc(NC(=O)CN(C)C(=O)c2oc3c(ccc4ccccc43)c2C)c1 | 0.26µM* | -8 | · | -4% | 0.23µM*
O=C(Oc1ccc2ccccc2c1Cl)N1CCCCCC1 | 246% | -39 | 8% | -9% | 3.3µM*
Cc1ccc(C(=O)C2=C(O)C(=O)N(c3ncccn3)C2c2cccc(Cl)c2)o1 (centres undefined) | 22% | · | -26% | 11µM* | ?
COc1cccc(N2C(=O)/C(=C\c3cccs3)NC2=S)c1 | -11% | ? | -16% | ? | 9%
CCc1ccc(OCC(=O)Nc2ccc(S(=O)(=O)Nc3onc(C)c3C)cc2)cc1 | · | 0 | · | -9% | ·
CCCCn1c(N)c(N(CCOC)C(=O)C2CCN(S(=O)(=O)c3ccc(Cl)cc3)CC2)c(=O)[nH]c1=O | 75% | -70* | · | -1% | ?
COc1ccc2c(c1)[C@H]1[C@H](CO2)[C@H](c2ccccc2)[C@]2(C)C(=O)Nc3cc(OC)c(OC)cc3C(=O)N12 | 9.3µM* | ? | · | -18% | ?
COc1cc(/C=N/N=C2\CC3CCC2(C)C3(C)C)ccc1O (centres undefined) | -21% | -9 | -5% | -2% | ?
CCCCOC(OCCCC)[C@H](O)CSc1ccc2ccccc2c1 | · | · | -3%[12.9 µM] | · | ·
O=C(c1ccc(Br)cc1)N1CCC(C(=O)N2CCN(Cc3ccccc3)CC2)CC1 | -22% | -38 | · | -25% | -13%
Cc1cn([C@H]2C[C@H](O)[C@@H](CNC(=O)[C@@H]3CCCN3Cc3ccccc3)O2)c(=O)[nH]c1=O | · | -8 | · | · | ·
Cc1ccc(C(=O)N2CCN(c3ccccn3)CC2)cc1[N+](=O)[O-] | -2% | -35 | -1% | · | -12%
SMILES | Pf growth 48h | HCMV inh | Giardia FBPA inh | Sm TGR inh | Pf growth 96h
O=C(c1ccc(Cl)c(Cl)c1)N1CCN(c2ccccn2)CC1 | -2% | -16 | 2% | 0% | ?
COC(=O)/C=C1/S/C(=N/NC(=O)c2ccc(Cl)cc2Cl)NC1=O | 11% | -34 | ? | 18µM* | 14%
CCOC(=O)CSc1nc(N)c(C#N)c(-c2ccc(OCC)cc2)c1C#N | 35% | 9 | 4% | -11% | 14%
CCC(C(=O)O)n1nnc(-c2ccc(OCc3ccccc3)c(OC)c2)n1 (centres undefined) | 1% | -1 | -18% | 3% | 4.7µM*
COc1ccc(C2=CC(c3ccc(Cl)cc3)n3cnnc3N2)cc1OC (centres undefined) | 10µM* | 0 | -8% | 25µM* | ·
COc1ccc(C(C)=O)cc1CSc1nnc(C)s1 | 22% | 5 | 8% | 45µM* | 36%
Cc1ccc(-c2nnc(Nc3cccc(O)c3)c3ccccc23)cc1S(=O)(=O)N1CCOCC1 | · | -61* | · | 7% | ·
O=C(NNC(=O)c1ccc(Br)o1)c1csc(N2CCOCC2)n1 | -7% | 22 | · | -21% | 18%
COCCNCCCOc1ccc(C)cc1Br | 38% | 7 | 3% | 3% | -1%
Cc1ccc(NS(=O)(=O)c2ccc(-c3coc(C)n3)cc2)c(Cl)c1 | · | 11 | · | · | ·
CC(CSc1nc2ccccc2s1)Cn1c(N2CCCC2)nc2c1c(=O)[nH]c(=O)n2C (centres undefined) | 12µM* | ? | 14% | -5% | 10µM*
Cc1ccc(CNC(=O)CC2(CC3=NS(=O)(=O)c4ccccc4N3)CCCC2)cc1 | ? | -8 | 8% | -1% | 12µM*
CC(C)(C)NC(=O)C12CCC(C)(c3nc4ccccc4nc31)C2(C)C (centres undefined) | · | -94* | 3% | 4% | ?
CCN(CC)C(=O)COc1coc(CN2CCN(c3ccccc3F)CC2)cc1=O | -7% | -4 | · | 2% | 9.3µM*
CCOC(=O)CC1C(=O)NCCN1C(=O)c1cc2c(=O)n3cccc(C)c3nc2s1 (centres undefined) | · | 72 | -3% | 35µM* | ?
C=CCn1c(=O)c2ccccc2n2c(SC(C)C(=O)Nc3nc(-c4ccccc4)cs3)nnc12 (centres undefined) | 10µM* | -11 | 6% | -1% | ?
COc1cc2cc(C(c3nnnn3C3CCCC3)N(C)C3CCCCC3)c(=O)[nH]c2cc1OC (centres undefined) | ? | -26 | 5% | -25% | ?
CSc1ccc(C(=O)C2CCCN(C(=O)c3ccc4c(c3)OCO4)C2)cc1 (centres undefined) | 5% | -36 | · | 4% | 41%
O=S1(=O)C=C[C@@H](COCc2ccccc2)N1Cc1ccc(Br)cc1 | · | -21 | · | · | ·
CCc1ccc(/C=C(\C#N)C(=O)NC2CCS(=O)(=O)C2)cc1 (centres undefined) | · | -6 | · | · | ·
COc1cccc(C(=O)NCc2cn3cccc(C)c3n2)c1 | · | -39 | · | 8% | ·
COCCSc1ccccc1C(=O)N1CCc2ccccc2C1 | -4% | 23 | -2% | -1% | 0%
CCCC(O)(c1ccccc1)C(CN1CCOCC1)c1ccccc1 (centres undefined) | · | ? | -2% | 0% | ?
CCOc1ccc(C(C)(C)C)cc1S(=O)(=O)n1nc(C)cc1C | 4.7µM* | -23 | 2% | -30% | 8.3µM*
Cc1cccc(N2CCN(C(=O)c3cc4cc(F)ccc4[nH]3)CC2)c1C | 1.7µM* | · | 1% | 0% | 13µM*

Screening data: PubChem, National Center for Advancing Translational Sciences (NCATS)
